TGFb SMAD3 inh: blocks TGF-b signaling | HepG2 CAGA-GFP TGF-b/SMAD3 reporter, GFP fluorescence, 18 h; TGF-beta stimulated, 500 pg/mL final | Potency, µM (doses to about 46.1 µM), without a hit: at the highest dose activity, negative = inhibition, actives largely listed as inhibitors | 410,000 compounds, 1.2% hits; also: potency is read from the fitted curve at half-maximal effect; % is scaled to controls: 0 for no effect and ±100 for the full control effect; nearly all actives have a fitted effect of over 65% in size
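Cell-based qHTS in HEPG2 carrying a CAGA-GFP Smad reporter; compounds added before 500 pg/mL final TGF-beta, 18 h incubation at 37 degrees C, GFP fluorescence quantified per cell by imaging cytometry.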
DT40 TDP1 CPT: DT40-hTDP1 cell growth loss with CPT | chicken DT40 Tdp1-/-;hTDP1 cells + 20 nM CPT, ATP luminescence, 48 h | Potency, µM (series often up to 46.2 µM), for inactives: top-dose activity change, negative = growth inhibition, most hits filed as inhibitors | 420,000 compounds, 12% hits | AID 686979; also: potency is read from the fitted curve at half-maximal effect; % is scaled to controls: 0 for no effect and ±100 for the full control effect; nearly all actives have a fitted effect of over 55% in size
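Chicken DT40 Tdp1-/- cells complemented with human TDP1, 400 cells/well, exposed to compounds plus 20 nM camptothecin for at least 48 h at 37 C; viability read as ATP content by CellTiter-Glo luminescence.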
TDP1 cell noCPT: qHTS for Inhibitors of human tyrosyl-DNA phosphodiesterase 1 (TDP1): qHTS in cells in absence of CPT | DT40 Tdp1-/- hTDP1 cells, no CPT, ATP luminescence, 48 h | Potency, µM (highest dose often 46.2 µM), for the others: at the top dose activity change, negative = growth inhibition, most hits filed as inhibitors | 420,000 compounds, 15% hits | AID 686978, 2013; also: potency is read from the fitted curve at half-maximal effect; % is scaled to controls: 0 for no effect and ±100 for the full control effect; nearly all actives have a fitted effect of over 55% in size
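Growth kinetics read by CellTiter-Glo luminescence after ≥48 hr at 37 °C. Cells: DT40 Tdp1-/- stably carrying human TDP1, 400 per well, compound exposure in the absence of CPT (DMSO vehicle).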
TDP1 block: blocks human tyrosyl-DNA phosphodiesterase 1; Potency, µM (highest dose often 130 µM), for the others: at the top dose activity change, negative = inhibition, hits mostly inhibitors; 350,000 compounds, 0.28% hits; recombinant TDP1, AlphaScreen DNA substrate cleavage; Q9NUW8; also: potency is read from the fitted curve at half-maximal effect; % is scaled to controls: 0 for no effect and ±100 for the full control effect; nearly all actives have a fitted effect of over 40% in size
Target sequence (Q9NUW8 whole entry, looked up): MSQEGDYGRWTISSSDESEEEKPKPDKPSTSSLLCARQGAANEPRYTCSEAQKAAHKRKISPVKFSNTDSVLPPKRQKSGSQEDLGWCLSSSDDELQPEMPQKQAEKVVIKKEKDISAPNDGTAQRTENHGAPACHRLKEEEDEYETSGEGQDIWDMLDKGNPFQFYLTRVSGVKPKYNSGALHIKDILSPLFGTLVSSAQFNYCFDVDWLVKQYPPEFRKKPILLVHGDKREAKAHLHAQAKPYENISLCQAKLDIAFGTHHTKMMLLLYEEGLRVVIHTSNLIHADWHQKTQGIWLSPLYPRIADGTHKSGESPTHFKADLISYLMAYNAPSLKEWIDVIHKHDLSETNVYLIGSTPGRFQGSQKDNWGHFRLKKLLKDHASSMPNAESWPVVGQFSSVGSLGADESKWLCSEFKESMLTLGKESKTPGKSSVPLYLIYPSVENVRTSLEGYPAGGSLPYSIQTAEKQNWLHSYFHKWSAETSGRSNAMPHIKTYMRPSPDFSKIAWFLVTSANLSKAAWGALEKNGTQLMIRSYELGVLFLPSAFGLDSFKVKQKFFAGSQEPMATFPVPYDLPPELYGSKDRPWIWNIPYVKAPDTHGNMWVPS
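E. coli-derived human Tdp1, 1 nM final. Cpd preinc 15 min RT; substrate 15 nM final, 5 min RT; AS bead mix 10 ug/ml final, 10 min RT. Signal loss = tyrosine-FITC cleavage. No-enzyme wells = max signal.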
IL-1B inflam inh: inflammasome signaling inhibition, IL-1 beta readout | AID 743279 | THP-1 LPS/ATP IL-1B secretion, AlphaLISA, 16 h; active compounds read low | activity change, % at 57.5 µM | 360,000 compounds, 4.7% hits; in the data active = activity change below about -50%; inconclusive = mostly about -30% to -49%; also: % is scaled to controls: 0 for no effect and ±100 for the full control effect
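THP-1 cells pretreated 1 hr with compounds (up to 57.5 uM final), then stimulated with LPS (250 ng/mL final) plus ATP (1.25 mM final); secreted IL-1B measured by AlphaLISA after 16 hr, decreased signal indicating inhibition.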
HepG2 tox: counter-screen for TGF-b inhibitors: cytotoxicity in HepG2 cells; HepG2 CAGA-GFP viability, ATP luminescence, 18 h; Potency, µM (highest dose often 46.1 µM), without a hit: at the highest dose activity change, negative = cytotoxicity, hits mostly cytotoxic; 410,000 compounds, 0.76% hits; also: potency is read from the fitted curve at half-maximal effect
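CellTiter-Glo luminescence gave cytotoxicity after 18 hours at 37 degrees C. The cells were HepG2 CAGA-GFP in 1% FBS DMEM, stimulated with 500 pg/mL TGF-beta after compound addition. %Activity was normalised to no-cell wells (complete cell-killing) and DMSO (no toxicity), and curves were fitted and classified.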
The depositor's hits bear a star; ? = inconclusive; · = not tested or not shown; ! = repeats disagree; [ ] = remark or other dose. Most compounds without a hit are left out; they make up all but 19% or so of the library. Unless noted, calls follow the shape of the dose curve; as a rule, active = well fitted curve in the direction sought with a large enough effect; inconclusive = small, poorly fitted or top-dose-only effect, or another doubt; inactive = no such curve, though single readings can be large; an effect the other way counts as inactive or inconclusive.

SMILES | TGFb SMAD3 inh | DT40 TDP1 CPT | TDP1 cell noCPT | TDP1 block | IL-1B inflam inh | HepG2 tox
COc1cccc(C(C(=O)NCc2ccccc2)N2CCN(CCN3CCOCC3)CC2)c1OC (centres undefined) | · | -6% | -3% | · | 0 | ·
COC(=O)CN1C(=O)CSc2ccc(S(=O)(=O)Nc3cccc(C)c3C)cc21 | ? | ? | ? | 6% | · | -24%
COc1ccc(-n2c(SCC(=O)c3ccccc3)nc3c([nH]c4ccccc43)c2=O)cc1 | 5% | -18% | -13% | 4% | · | -10%
COc1ccc(C(=O)NC(=S)Nc2cc(C)ccn2)cc1[N+](=O)[O-] | ? | 16µM* | ? | -1% | 17 | -3%
COc1ccc(OC)c(NC(=O)c2cc(-c3cc(C)cc(C)c3O)n[nH]2)c1 | -4% | ? | ? | · | -1 | -34%
O=C(Nc1ccc(-c2ccccc2)cc1)c1ccc2c(c1)S(=O)(=O)c1ccccc1C2=O | -1% | -20% | -11% | · | 13 | -10%
O=c1c2c3c(sc2n(Cc2cc(=O)n4ccccc4n2)c(=O)n1-c1ccccc1)CCC3 | 6% | 2% | -9% | -3% | · | 9%
Cc1ccc(CSc2nc3ccc(NC(=O)COc4ccccc4)cc3s2)cc1 | -1% | 15µM* | ? | 8% | · | 3%
C/C(=N\NC(=O)c1cccc(Cl)c1)C1C(=O)c2ccccc2C1=O | -25% | 0.92µM* | 0.82µM* | -2% | 0 | -80%
O=C(COc1ccc([N+](=O)[O-])cc1)Nc1nc(-c2ccccn2)cs1 | -3% | 4.6µM* | 5.8µM* | 0% | 67 | -12%
CCN(CC)c1ccc(S(=O)(=O)N2CCOCC2)cc1NC(=O)COC(=O)/C=C/c1ccc(O)c(OC)c1 | -1% | ? | 21µM* | · | -1 | 1%
Cc1ccc2oc(=O)c3cnn(CC(=O)N4CCN(c5ccccc5)CC4)c3c2c1 | -8% | ? | 10µM* | -6% | 1 | 7%
Cc1ccc(NC(=O)c2cccc(S(=O)(=O)N3CCN(c4ccc(F)cc4)CC3)c2)nc1 | ? | 15µM* | ? | 3% | 1 | -19%
CC1CN(C(=O)CCC(=O)NCc2ccccc2)c2cc(Cl)ccc2O1 (centres undefined) | -24% | -20% | ? | 11% | -25 | -33%
CC1=Nc2ccccc2/C1=C(/C)c1c(C)[nH]c2ccccc12 | 5% | -2% | ? | · | · | 1%
CC(C)CC(=O)N1C/C=C\C[C@@H](c2ccc(Cl)cc2)N(Cc2ccc(Cl)cc2)C(=O)[C@@H]1Cc1ccccc1 | ? | 10µM* | 13µM* | · | · | -40%
COc1cc(/C=N/Nc2snc(SC)c2C#N)cc(OC)c1OC | ? | ? | 1.8µM* | -2% | -21 | -25%
O=[N+]([O-])c1ccc(-c2nc(NCc3cccnc3)c3ccccc3n2)cc1 | 15% | -5% | 27% | · | 22 | 13%
CCN(CC(=O)NC(C)(C)C)C(=O)CN1c2cccc3cccc(c23)S1(=O)=O | 11% | -18% | -12% | · | -14 | 4%
Cc1cccc(COC[C@H](Cc2ccccc2)N2CCN(C(=O)c3ccc(C(F)(F)F)cc3)CCC2=O)c1 | · | ? | 18µM* | · | -67* | ·
Cc1nc2ccc(NC(=O)Cc3ccsc3)cc2s1 | ? | 16µM* | 13µM* | 1% | 10 | -3%
O=S1(=O)CC(N2CCCCC2)CN1Cc1cn(Cc2ccc(F)cc2)nn1 (centres undefined) | · | 0% | -10% | · | -4 | ·
CC(=O)C1=C(C)N(Cc2ccco2)C(=O)N[C@@H]1c1ccccc1 | · | · | · | 7% | · | ·
Cc1ccc([N+](=O)[O-])c(C(=O)N/N=C/c2cccs2)c1 | -8% | ? | ? | · | -16 | -24%
COC(=O)c1ccccc1NC(=O)Cn1c(=O)n(CCC(=O)NCc2ccc3c(c2)OCO3)c(=O)c2ccccc21 | 0% | ? | ? | 5% | · | 5%
SMILES | TGFb SMAD3 inh | DT40 TDP1 CPT | TDP1 cell noCPT | TDP1 block | IL-1B inflam inh | HepG2 tox
COc1ccc(N2CCN(Cc3csc(C)c3-c3ccc(C)cc3)CC2)cc1 | -13% | ? | ? | · | -14 | -29%
CCCC(=O)NC(=S)Nc1ccc(N2CCN(C(=O)c3cccs3)CC2)cc1 | ? | 16µM* | 15µM* | 3% | -85* | -23%
COc1cc(-c2noc(C3CC(=O)N(c4ccc5c(c4)OCCO5)C3)n2)cc(OC)c1OC (centres undefined) | 18% | ? | ? | 8% | · | -14%
O=C(CNC(=O)c1ccc(Br)o1)NCC(=O)OCc1ccccc1 | 20% | 9% | -20% | · | 5 | 1%
CC1CCCN(C(=O)c2ccc3c(=O)n(C4CCCC4)c(=S)[nH]c3c2)C1 (centres undefined) | ? | 21µM* | ? | 5% | -16 | -2%
COc1cccc(NC(=S)N(CCc2nc3cc(C)c(C)cc3[nH]2)Cc2cccnc2)c1 | -4% | 23µM* | -71% | 8% | 8 | -10%
O=C(NCC1CC1)C1(C(F)(F)F)CC(CCc2ccccc2)CCCO1 (centres undefined) | ? | 21µM* | 21µM* | -3% | -2 | -9%
Cn1ncc(SCc2ccccc2)c(Cl)c1=O | -4% | 9.2µM* | 10µM* | -1% | · | 6%
CCOc1ccc(-c2n[nH]c(=S)n2Cc2ccccc2)cc1 | ? | ? | 21µM* | 5% | -13 | -16%
C=CCOc1ccc2c(c1)CCC1C2CCC2(C)C(O)C(O)CC12 (centres undefined) | ? | ? | ? | · | -75* | -18%
Cc1ccc(OC2CCN(C(=O)C3CCC(=O)N(C4CC4)C3)CC2)cc1 (centres undefined) | -6% | -4% | -4% | 1% | -5 | 0%
CCc1ccc(C(=O)COC(=O)C(Cc2c[nH]c3ccccc23)NC(=O)c2ccc(CC)cc2)cc1 (centres undefined) | ? | ? | ? | 2% | · | -37%
CCN(CC)c1ccc(/C=N/Nc2nc(C)cc(C)n2)cc1 | ? | 23µM* | 18µM* | · | 23 | -34%
O=C(NCc1ccccc1)C1=C[C@@H](C2CCCCC2)C[C@@H](OCCCCO)O1 | -8% | ? | ? | · | -1 | -14%

Screening results as filed in PubChem.
